rCAG binder: r(CAG) repeat RNA binding. TO-PRO-1 dye displacement fluorescence. inhibition, % at 3 µM. actives 1.3% (n = 370,000);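 active means inhibition above the plate cutoff, the mean of all test compounds on that plate plus 3 SD, cut at about 35% in these data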;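 further: higher means more dye released from RNA so lower well fluorescence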
MPTP block: blocks calcium-induced mitochondrial swelling. actives 1.4% (n = 360,000). isolated mouse mitochondria, Ca2+ swelling absorbance, 30 min. inhibition, % at 10 µM;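 active means inhibition of 50% or more, scaled per plate between neutral and stimulator controls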
Pemphigus Ab inh: inhibitors of pemphigus antibody binding to human desmoglein-3 | P32926 | DSG3-coupled beads, scFv-anti-DSG3-GFP binding, flow cytometry; hits give low values | actives 0.48% (n = 310,000) | binding (percent of control), % at 10 µM;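 active means binding more than 3 SD below its plate's average and above zero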;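 further: hits lower antibody fragment binding to DSG3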
ADAM17 inh: inhibitors of human ADAM17; AID 720648; P78536; recombinant ADAM17, EDANS/DABCYL FRET peptide cleavage; inhibition, % at 6.95 µM; actives 0.83% (n = 370,000);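 active means inhibition above the mean of compounds lying between control limits plus 3 SD, set per campaign, cut at about 8.5% in these data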
ADAM10 inh: inhibits human ADAM10 | actives 0.62% (n = 370,000) | O14672 | recombinant ADAM10, EDANS/DABCYL FRET peptide cleavage, 3 h | inhibition, % at 7 µM;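 active means inhibition above a per-campaign cutoff equal to the mean of compounds falling between control-based bounds plus 3 SD, cut at about 20% in these data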
KLK7 zymogen act: activators of human kallikrein-7 zymogen; purified proKLK7, EDANS-DABCYL substrate fluorescence; 100% is mature enzyme control, 0% vehicle; AID 652039; actives 0.9% (n = 370,000); activation, % at 7 µM; P49862;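 active means activation above the mean of all tested compounds plus 3 SD, computed per campaign excluding outliers beyond control limits, cut at about 13% in these data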
Target sequence (P49862 whole entry, looked up): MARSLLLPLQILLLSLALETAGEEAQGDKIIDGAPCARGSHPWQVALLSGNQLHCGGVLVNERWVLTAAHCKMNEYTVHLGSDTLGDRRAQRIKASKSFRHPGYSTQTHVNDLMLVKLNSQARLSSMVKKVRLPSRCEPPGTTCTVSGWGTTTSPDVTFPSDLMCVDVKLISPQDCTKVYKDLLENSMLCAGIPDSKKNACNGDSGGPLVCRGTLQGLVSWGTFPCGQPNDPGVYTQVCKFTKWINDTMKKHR
rCAG binder conf: r(CAG) RNA repeat binding, confirmation. AID 652065. actives 70% (n = 4,300). inhibition, % at 3 µM. TO-PRO-1 dye displacement fluorescence. shares compounds with rCAG binder;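 active means inhibition above a per-plate cutoff, the mean inhibition of sample wells plus 3 SD, cut at about 35% in these data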;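 further: loss of TO-PRO-1 fluorescence as compound displaces dye from 1x1 AA loop RNA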
dCAG dye counter: DNA CAG dye complex inhibition counter-screen; shares compounds with rCAG binder; d(CAG) DNA oligo TO-PRO-1 dye displacement, fluorescence; inhibition, % at 3 µM; actives 94% (n = 4,300);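 active means inhibition above its plate's cutoff, the mean test-well inhibition plus 3 SD, cut at about 4.8% in these data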;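 further: hits displace the dye from DNA and so lower well fluorescence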
Numbers stand for hits. Compounds with a hit are over-represented: about 4.7% of the library has one in this group of screens.

For CC1=C(C(=O)N(C)C)CC(CC(=O)NC(c2ccccc2)c2ccccc2)C(=O)N1Cc1ccc(C(C)(C)C)cc1 (centres undefined) the results were rCAG binder inactive, MPTP block inactive, Pemphigus Ab inh inactive, ADAM17 inh inactive, ADAM10 inh inactive and KLK7 zymogen act inactive.
Screening C#CCOCCOCCOCCNc1nc(N2CCOCC2)nc(N2CCN(C(=O)[C@H](CCCCN)n3cc(CCCC)nn3)CC2)n1 returned rCAG binder inactive, MPTP block inactive, Pemphigus Ab inh inactive, ADAM17 inh inactive, ADAM10 inh inactive and KLK7 zymogen act inactive.
C[C@H]1COc2cc(NCCO)ccc2S(=O)(=O)N1 was read as rCAG binder inactive, ADAM17 inh inactive, ADAM10 inh inactive and KLK7 zymogen act inactive.
Screening COc1ccc(C2NC(=O)c3ccccc3N2)cc1OC (centres undefined) returned rCAG binder inactive, MPTP block inactive, Pemphigus Ab inh inactive, ADAM17 inh inactive, ADAM10 inh inactive and KLK7 zymogen act inactive.
Cc1nn(-c2ccccc2)c(Cl)c1/C=C(/CC(=O)O)c1nc2ccccc2s1 was read as rCAG binder 47, MPTP block inactive, ADAM17 inh inactive, ADAM10 inh inactive, KLK7 zymogen act inactive, rCAG binder conf 36 and dCAG dye counter 9.8.
For CCOc1ccc(N=c2oc3cc(O)ccc3cc2C(=O)NCC2CCCO2)cc1 (centres undefined) the results were rCAG binder inactive, MPTP block inactive, Pemphigus Ab inh inactive, ADAM17 inh inactive, ADAM10 inh inactive and KLK7 zymogen act inactive.
For O=C(NC(=S)Nc1cccc2c(O)cccc12)c1ccccc1[N+](=O)[O-] the results were rCAG binder 39, MPTP block inactive, Pemphigus Ab inh inactive, ADAM17 inh inactive, ADAM10 inh inactive, KLK7 zymogen act inactive, rCAG binder conf inactive and dCAG dye counter 7.3.
COc1cc(NC(=O)c2cnn3c(C)cc(C)nc23)cc(OC)c1OC was read as ADAM17 inh inactive and ADAM10 inh inactive.
`CCCOc1ccc2c(=O)c(N3C(=O)c4ccccc4C3=O)c(C)oc2c1` gave rCAG binder inactive, MPTP block inactive, Pemphigus Ab inh inactive, ADAM17 inh inactive, ADAM10 inh inactive and KLK7 zymogen act inactive.
Screening Cc1cc(C(=O)OCC(=O)Nc2sc3c(c2C#N)CCC(C)C3)c2ccccc2n1 (centres undefined) returned rCAG binder inactive, MPTP block inactive, Pemphigus Ab inh inactive, ADAM17 inh inactive, ADAM10 inh inactive and KLK7 zymogen act inactive.
`Cc1ccccc1N(CC(=O)NC1CCCC1)C(=O)C1(C)CC(=O)N=C2C=CC=CN21` (centres undefined) gave rCAG binder inactive, MPTP block inactive, ADAM17 inh inactive, ADAM10 inh inactive and KLK7 zymogen act inactive.
Screening O=C(Nc1ccc(S(=O)(=O)Nc2cnc3ccccc3n2)cc1)c1cccc(OC(F)F)c1 returned rCAG binder 55, MPTP block inactive, Pemphigus Ab inh inactive, ADAM17 inh inactive, ADAM10 inh inactive, KLK7 zymogen act inactive, rCAG binder conf 35 and dCAG dye counter 6.7.
Screening Cc1ccc(OC(C)C(=O)Nc2ccc(S(=O)(=O)Nc3nccs3)cc2)cc1 (centres undefined) returned rCAG binder 38, MPTP block inactive, Pemphigus Ab inh inactive, ADAM17 inh inactive, ADAM10 inh inactive, KLK7 zymogen act inactive, rCAG binder conf inactive and dCAG dye counter 6.5.
`O=C(CN(Cc1ccccc1)S(=O)(=O)c1ccccc1)N/N=C/c1ccccc1[N+](=O)[O-]` gave rCAG binder inactive, MPTP block inactive, Pemphigus Ab inh inactive, ADAM17 inh inactive, ADAM10 inh inactive and KLK7 zymogen act inactive.
For O=C(Cc1cccs1)N[C@@H]1c2ccccc2CC[C@H]1OCc1ccccc1 the results were rCAG binder inactive, MPTP block inactive, Pemphigus Ab inh inactive, ADAM17 inh inactive, ADAM10 inh inactive and KLK7 zymogen act inactive.
Screening C[C@@H]1CCCCO[C@@H](CN(C)C(=O)NC2CCCCC2)[C@@H](C)CN([C@H](C)CO)C(=O)c2cc(N(C)C)ccc2O1 returned rCAG binder inactive, ADAM17 inh inactive, ADAM10 inh inactive and KLK7 zymogen act inactive.
COc1ccc(CN2C[C@]3(C=C(C)Cn4c(=O)n(-c5ccccc5)c(=O)n43)N=C2NC(=O)c2ccccc2)c(OC)c1 was read as rCAG binder 42, ADAM17 inh inactive, ADAM10 inh inactive, KLK7 zymogen act inactive, rCAG binder conf 43 and dCAG dye counter 18.
N#Cc1ccc2nc(-c3ccc(CN4CCC(n5cc(-c6ccccc6)[nH]c5=O)CC4)cc3)c(-c3ccccc3)nc2c1 was read as rCAG binder inactive, ADAM17 inh inactive, ADAM10 inh inactive and KLK7 zymogen act inactive.
COc1cc(-c2nnc(SCc3cc(=O)oc4cc(O)c(O)cc34)o2)cc(OC)c1OC was read as rCAG binder 59, MPTP block inactive, Pemphigus Ab inh inactive, ADAM17 inh inactive, ADAM10 inh inactive, KLK7 zymogen act inactive, rCAG binder conf 64 and dCAG dye counter 30.
Cc1c(Br)cc(-c2nnco2)cc1Br was read as rCAG binder 40, MPTP block inactive, Pemphigus Ab inh inactive, ADAM17 inh inactive, ADAM10 inh inactive, KLK7 zymogen act inactive, rCAG binder conf inactive and dCAG dye counter inactive.
Screening Cc1cccnc1Nc1nc(-c2ccc(O)c(O)c2)cs1 returned rCAG binder 38, MPTP block inactive, Pemphigus Ab inh inactive, ADAM17 inh inactive, ADAM10 inh inactive, KLK7 zymogen act inactive, rCAG binder conf 54 and dCAG dye counter 19.
Screening CC1=CCC[C@@H]2[C@@](C)(CC/C(C)=C/C(=O)O)[C@H](C)CC[C@@]12C returned rCAG binder 45, MPTP block inactive, Pemphigus Ab inh inactive, ADAM17 inh inactive, ADAM10 inh inactive, KLK7 zymogen act inactive, rCAG binder conf 43 and dCAG dye counter 8.6.
`Cc1ccc(-c2csc(NC(=O)C3CC=CCC3C(=O)O)c2C(=O)OC(C)C)cc1` (centres undefined) gave rCAG binder 51, MPTP block inactive, Pemphigus Ab inh inactive, ADAM17 inh inactive, ADAM10 inh inactive, KLK7 zymogen act inactive, rCAG binder conf 58 and dCAG dye counter 19.
Screening CCc1nnc(NC(=O)Nc2ccc(Cl)cc2)s1 returned rCAG binder 39, MPTP block inactive, Pemphigus Ab inh inactive, ADAM17 inh inactive, ADAM10 inh inactive, KLK7 zymogen act inactive, rCAG binder conf inactive and dCAG dye counter 12.
`O=C(Nc1cc(Cl)ccc1F)C1CCCN(c2nnc(-n3cccc3)s2)C1` (centres undefined) gave rCAG binder inactive, ADAM17 inh inactive, ADAM10 inh inactive and KLK7 zymogen act inactive.
